# In PubChem BioAssay AID778 (Sanford-Burnham Center for Chemical Genomics, 2007):
# Out of some 96,000 compounds screened, about 20,000 (21%) were called active. The list is a sample of the results. Unmarked numbers belong to inactive results.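 How the source made its calls: active means CYP2C19 inhibition above a set limit at 5 µM in the primary screen (cut at about 50% in these data); inactive means the rest.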
# Target: Cytochrome P450 2C19 (Homo sapiens) (UniProt P33261)
# Assay: blockers of cytochrome P450 2C19 activity – biochemical, luminescence, ADME assay, primary screen (AID 778);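 further: plate controls were negative control wells for no effect and 2.5 mM tranylcypromine positive control for full effect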
# Conditions: CYP2C19 Supersomes, luciferin-H EGE luminescence, 30 min; at 5 µM; hits give high values
# Chain of Cytochrome P450 2C19 (Homo sapiens) (P33261 whole entry, looked up): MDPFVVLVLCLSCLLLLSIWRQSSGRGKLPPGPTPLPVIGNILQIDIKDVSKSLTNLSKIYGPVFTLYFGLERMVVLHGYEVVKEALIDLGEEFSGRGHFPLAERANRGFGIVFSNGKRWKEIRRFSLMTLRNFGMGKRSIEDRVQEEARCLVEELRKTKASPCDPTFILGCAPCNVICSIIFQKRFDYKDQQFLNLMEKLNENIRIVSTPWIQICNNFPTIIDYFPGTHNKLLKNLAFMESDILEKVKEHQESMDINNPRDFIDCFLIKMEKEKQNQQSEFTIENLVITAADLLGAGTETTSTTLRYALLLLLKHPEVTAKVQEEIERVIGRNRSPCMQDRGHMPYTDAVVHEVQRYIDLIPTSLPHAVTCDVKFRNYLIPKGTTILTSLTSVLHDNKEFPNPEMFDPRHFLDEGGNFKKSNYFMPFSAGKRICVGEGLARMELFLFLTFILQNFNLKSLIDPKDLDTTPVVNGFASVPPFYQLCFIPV
row,Compound,inhibition
1,O=C(Nc1nnc(SCc2c(Cl)cccc2Cl)s1)C1CCCO1 (stereo not drawn),9.6%
2,CCOC(=O)c1nn(-c2cccc(C)c2)cc1C(=O)c1ccccc1,75.3% (active)
3,O=C(CCC(=O)OCc1cccc(C(=O)Oc2ccccc2)c1)Nc1cccc2ccccc12,3.8%
4,CCCn1c(C(O)c2cc(OC)ccc2OC)nc2ccccc21 (stereo not drawn),74.3% (active)
5,O=C(CC1OC(=O)c2ccccc21)NC1CCCCC1 (stereo not drawn),-5.7%
6,CC(C)C(=O)Nc1cccc(C(=O)Nc2ccc3c(c2)OCO3)c1,30.7%
7,COc1cccc(/C=N\Nc2nncc(-c3ccccc3)n2)c1,-7%
8,O=C(CSCc1c(Cl)cccc1Cl)NN1C(=O)c2ccccc2C1=O,43.5%
9,Cc1ccccc1OC/C(O)=C(\C#N)c1nc2ccccc2[nH]1,38.3%
10,O=C(CSCc1ccc([N+](=O)[O-])cc1)Nc1cccc(C(=O)Nc2ccccc2C(=O)O)c1,14.5%
11,O=S(=O)(NCCNS(=O)(=O)c1ccccc1)c1ccccc1,89% (active)
12,COCc1cc(=O)[nH]c2cc(NC(=O)C(F)(F)F)c(C)cc12,0.8%
13,CC(C)CC(=O)Nc1cc(C(F)(F)F)ccc1N1CCOCC1,32.1%
14,CCS(=O)(=O)c1ccc2c(c1)N(S(=O)(=O)c1ccccc1)CC(C(=O)O)O2 (stereo not drawn),0.1%
15,Cc1ccc2[nH]c3c(=O)n(Cc4ccccn4)cnc3c2c1,-0.8%
16,O=[N+]([O-])c1ccccc1OCCCCN1CCCCC1,1%
17,CCC(=O)c1ccc(OCC(O)CN2CCN(c3cccc(C(F)(F)F)c3)CC2)cc1 (stereo not drawn),25.5%
18,COc1nc(N=C(N)N)nc2c(C)cccc12,-8.7%
19,Cc1ccc(-c2noc(CSc3nnnn3-c3ccccc3)n2)cc1,73.4% (active)
20,CC(C)=CC(=O)Nc1nnc(-c2ccc(F)cc2)s1,4.7%
21,CC(C)(C)NC(=O)NC(=O)COC(=O)Cn1c(C(F)(F)F)nc2ccccc21,54.6% (active)
22,Clc1ccccc1-c1cc(COc2ccc3ccccc3c2)no1,3.1%

row,Compound,inhibition
1,O=C(O)CC(Cn1cnnn1)c1ccccc1 (stereo not drawn),-11.5%
2,CCCCOC(=O)Nc1sc2nc(C)cc(C)c2c1-n1cccc1,9.4%
3,Cn1c(C(=O)N2CCC(C(N)=O)CC2)cc2c(=O)n(C)c3ccccc3c21,-10.1%
4,O=C(c1ccco1)N1CCN(C(=O)C2CC(c3ccc(Cl)c(Cl)c3)=NO2)CC1 (stereo not drawn),53.8% (active)
5,CC(C)(C)c1cc2cccnc2n1Cc1ccccc1,13.8%
6,Cc1cccc(C(=O)N2CCCN(C(=O)c3cccc(C)c3)CC2)c1,90.5% (active)
7,COc1ccc(Cn2c(=O)sc3ccccc32)cc1OC,99.8% (active)
8,COc1ccc(C(=O)CN(C(=O)c2ccc(Cl)cc2)N2C(=O)c3ccccc3C2=O)cc1,36%
9,N#CCCN1CCN(S(=O)(=O)c2ccc(S(=O)(=O)NC3CC3)cc2)CC1,-21.3%
10,CCCc1ccc(OCC(=O)NNC(=S)NC(=O)c2ccco2)cc1,8.7%
11,O=S(=O)(Nc1ccccn1)c1ccc(Oc2ccccc2)cc1,90.2% (active)
12,CCCCOc1ccc(C(C)(O)CCN2CCOCC2)cc1 (stereo not drawn),-1.7%
13,Cc1cc(C(F)(F)F)nn1-c1nc(-c2ccco2)cc(C(F)(F)F)n1,2.2%
14,COC(=O)CSC1=C(C#N)C(c2ccccc2OC)C(C(=O)OC)C(=O)N1 (stereo not drawn),55.4% (active)
15,Cc1nn(Cc2ccc(Cl)c(Cl)c2)c(C)c1NC(=O)c1cc(C2CC2)on1,95% (active)
16,Oc1ccc(Cl)cc1/C=N/c1nc2ccccc2[nH]1,-20.9%
17,COCCCNC(=O)c1ccc2c(c1)ncn2-c1ccccc1OC,1.5%
18,O=C(Nc1ccc2c(c1)OCCO2)C1CCCN(c2ncccn2)C1 (stereo not drawn),1.1%
19,O=C(c1ccccc1)N1CCN(C(=O)N2CCCCC2)CC1,39.7%
20,CCC(=O)OCc1c(C(F)(F)F)nn(C)c1Oc1cccc(C(F)(F)F)c1,57.7% (active)
21,COC(=O)c1sccc1N/N=C(\C)c1ccc(F)c(Cl)c1,-0.3%
22,CCCOC(=O)c1[nH]c2c(c1C)C(=O)CC(c1cc(OC)c(OC)c(OC)c1)C2 (stereo not drawn),38.4%

row,Compound,inhibition
1,CN(C)Cc1c(O)ccc2occ(C(O)c3ccccc3)c12 (stereo not drawn),70.5% (active)
2,NNC(=O)C1CCCn2c1nc1sc3c(c1c2=O)CCCC3 (stereo not drawn),12.4%
3,CN1CCCC(OC(=O)COc2ccc(Br)cc2)C1 (stereo not drawn),27%
4,Cc1ccc(OCC(=O)Nn2cnc3ccccc32)cc1,17.2%
5,CCCC(=O)Nc1ccccc1N1CCN(C(=O)c2ccccc2)CC1,33%
6,O=C(NCc1ccccn1)c1cnc2sccn2c1=O,-12.6%
7,Cc1ccc(CNC(=O)CCNC(=O)Cn2ccc3ccccc3c2=O)cc1,17.4%
8,CC1=NCCN1S(=O)(=O)c1ccc(Br)c(C)c1,27.7%
9,Cc1ccccc1N/N=C/c1ccc(N2CCOCC2)cc1,23.7%
10,COCCn1c(-c2ccc(OC)c(OC)c2)nc2ccccc21,0.9%
11,COc1ccc(-c2cc(C3CCN(c4ncccc4[N+](=O)[O-])CC3)[nH]n2)cc1,84.8% (active)
12,CCOC(=O)CC1C(=O)NCCN1C(=O)COc1ccc(Br)cc1C (stereo not drawn),15.5%
13,Cc1ccc(N(NC(=O)C(C)(C)O)C(=O)c2ccccc2)cc1C,14.9%
14,CC1CCC(N2CC(=O)N(Cc3ccc4c(c3)OCO4)C(c3ccc(F)cc3)C2=O)CC1 (stereo not drawn),20.3%
15,Cc1ccc(C(C)C)c(OCc2nnc(SCC(=O)Nc3nccs3)n2C)c1,17%
16,CN(Cc1ccccc1)C(=O)CCNC(=O)Cn1cnc2ccccc2c1=O,-11.7%
17,Cc1n[nH]c(=S)n1/N=C/c1ccc(Br)o1,-3.6%
18,O=C(Nc1ccccc1C(F)(F)F)c1cc(-c2ccc(O)cc2)on1,6.8%
19,S=C(NCc1cccs1)Nc1ccc(Cl)cc1,89.7% (active)
20,CC(C)Oc1ccc(Oc2ccc(C(F)(F)F)cn2)cc1,23.2%
21,COc1ccc(N2C(=O)CC(N3CCC(C(N)=O)CC3)C2=O)cc1 (stereo not drawn),-28.9%
22,CSc1ccc(Cl)c(C(=O)OCC(=O)N2CC(C)OC(C)C2)c1 (stereo not drawn),12.4%

row,Compound,inhibition
1,O=C(CC1NCCNC1=O)Nc1ccc(Oc2ccccc2)cc1 (stereo not drawn),-0.6%
2,CC(=O)c1ccc(NC(=O)N[C@@H](Cc2ccccc2)C(=O)O)cc1,28.5%
3,CCn1cc(C(=O)NCC2CCCO2)c(=O)c2cc(S(=O)(=O)N3CCCCC3)ccc21 (stereo not drawn),13.6%
4,CCCCCCOc1ccc(OC(=O)c2cccnc2)cc1,20.8%
5,CCOC(=O)C1=C(C)NC(C)=C(C(=O)OCC)C1C1=COCCO1,88.8% (active)
6,CCOC(=O)N1CCC(NC(=O)COc2cc(=O)n(C)c3ccccc23)CC1,-16.3%
7,COc1ccc(OC)c(C2N(c3ccccn3)C(=O)C3CCCN32)c1 (stereo not drawn),-2.4%
8,CC(=O)Nc1cccc(NC(=O)c2c(-c3ccccc3)noc2C)c1,67.3% (active)
9,Cc1cc(C)cc(OCC(=O)NNC(=O)c2cc3ccccc3oc2=O)c1,5.4%
10,CC1(N2CCOCC2)CC2(O)C(=[N+]1[O-])CCc1nonc12 (stereo not drawn),21.6%
11,COc1ccc(S(=O)(=O)N2CCN(C(=O)c3cccs3)CC2)cc1OC,43.6%
12,CCC(C)n1[nH]c(=O)c2c(C)cc(C)nc21 (stereo not drawn),10.9%
13,O=C(O)CCC(=O)NCc1ccc2[nH]c3c(c2c1)CCCC3,-16.4%
14,Cc1cc(C)nc(SC(C)C(=O)N/N=C/c2cccs2)n1 (stereo not drawn),20.8%
15,Cc1cc(C)cc(N(CC(=O)Nc2c(C)n(C)n(-c3ccccc3)c2=O)S(C)(=O)=O)c1,63.2% (active)
16,O=C(CCc1ccccc1)NCc1cccnc1,18.2%
17,c1ccc(Cc2nn3c(Cn4cnc5ccccc54)nnc3s2)cc1,39%
18,O=C(O)CCSc1nnc(-c2ccccc2)n1-c1ccccc1,1.2%
19,CC(Oc1ccc(F)cc1F)C(=O)/C=C/N(C)C (stereo not drawn),-6.9%
20,c1ccc(CCC2=NCCn3cccc32)cc1,10.1%
21,CCOC(=O)c1sc(C)c2c1NC(C)(c1cccc3ccccc13)NC2=O (stereo not drawn),82% (active)
22,Nn1c(Cc2cccc3ccccc23)nnc1SCC(=O)N1CC(=O)Nc2ccccc21,-8.7%

row,Compound,inhibition
1,O=C(C1CCC1)N1CCc2cc(S(=O)(=O)NCc3cccnc3)ccc21,10%
2,C=CCn1c(=N)n(CC(O)COc2ccc(OC)cc2)c2ccccc21 (stereo not drawn),12.4%
3,CCCNC(=O)c1ccc(Cl)c(Cl)c1,-2.2%
4,Cc1nc2ccc(S(=O)(=O)NCC(=O)O)cc2s1,-10.3%
5,Cc1[nH]n(-c2ccc([N+](=O)[O-])cc2)c(=O)c1C=NCCN1CCN(C(=O)c2ccccc2F)CC1,9.2%
6,CCN(CC)C(=O)CSc1nnc(C2CCCCC2)o1,8.6%
7,Cc1ccc(C2CC2C(=O)NN)cc1 (stereo not drawn),47.6%
8,COc1ccc(NC(=O)Cn2c(-c3ccc(OC)cc3)cn(-c3ccc(C)cc3)c2=O)cc1,-4.3%
9,COC(=O)C(NC(C)=O)(Nc1nc2c(s1)CCCC2)C(F)(F)F (stereo not drawn),39.3%
10,FC(F)(F)c1cccc(Nc2ncnc3ccccc23)c1,44.1%
11,O=C1c2ccccc2C(=O)c2c1cccc2N1CCN(Cc2ccccc2)CC1,13.4%
12,Cc1c(NC(=O)c2coc(=O)c(Br)c2)c(=O)n(-c2ccccc2)n1C,-16.3%
13,CCOc1ccccc1N(CC(=O)NC1CCCCC1)C(=O)CCCC(=O)Nc1ccccn1,68.9% (active)
14,COc1ccc(Cl)cc1C(=O)Nc1ccc(N(C)C(C)=O)cc1,25.6%
15,Cc1n[nH]c(C)c1S(=O)(=O)N1CCCC(C(=O)NCC2COc3ccccc3O2)C1 (stereo not drawn),15.3%
16,C=CCn1c(COc2cccc3cccnc23)nnc1SCC(=O)OC,26.2%
17,O=C(O)C1CC=CCC1C(=O)Nc1ccccc1C(=O)N1CCN(c2ccccc2)CC1 (stereo not drawn),-10.7%
18,CCOC(=O)C1Sc2[nH]c(=O)sc2C(c2ccc(Cl)cc2)C1C(=O)OCC (stereo not drawn),24.6%
19,COCCN(C(=O)c1ccco1)c1nnc(-c2ccc(OC)cc2)s1,24%
20,CCOC(=O)C1CCCN(Cc2nc(N)nc(Nc3ccc(C)cc3)n2)C1 (stereo not drawn),6.3%
